Measured values as given in PubChem BioAssay (NCATS).
Active and inactive are the calls of the source. How the calls were made is not given here.

Assay: qHTS assay for small molecule activators of the human pregnane X receptor (PXR) signaling pathway (AID 720659)
Conditions: DPX-2 HepG2 CYP3A4-luciferase, 24 h; series mostly up to 92.3 µM
In the case of `Nc1ncn([C@@H]2O[C@H](CO)[C@@H](O)[C@H]2O)c(=O)n1`, the outcome was “inactive”.
With `O=C(O)CCCCCCCC(=O)O` the outcome was “inactive”.
With `CC(=O)Nc1nnc(S(N)(=O)=O)s1` the outcome was “inactive”.
In the case of `O=c1[nH]c(=O)n([C@H]2C[C@H](O)[C@@H](CO)O2)cc1Br`, the outcome was “inactive”.
With `CCCCNC(=O)NS(=O)(=O)c1ccc(C)cc1` the outcome was “inactive”.
In the case of `COc1cc(Cc2cnc(N)nc2N)cc(OC)c1OC`, the outcome was “inactive”.
